Assay results as given in the supplement of paper PMC8047044.
Where a name gives a salt, the structure may show the parent alone.

The compounds below were run on Neuro-2a (assay: neurite formation score, plate-normalized to DMSO control mean 5.04 (score (0-8 scale)); higher = more or longer neurites). Details: 1 µM.
Method: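 Neuro-2a mouse neuroblastoma cells in PLL-coated 96-well plates were pre-treated for 1 h in DMEM(+) with each kinase inhibitor at 1 µM, then switched to serum-free DMEM(-) with inhibitor to induce neurite outgrowth and fixed about 2-3 h later. Three blinded observers scored neurite formation from 0 (no neurites) to 8 (long neurites on almost all cells).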

Row | Compound | neurite formation score
1 | C[S+]([O-])c1ccc(-c2nc(-c3ccc(F)cc3)c(-c3ccncc3)[nH]2)cc1 (stereo not given) | 4.57
2 | CNC(=O)c1cc(Oc2ccc(NC(=O)Nc3ccc(Cl)c(C(F)(F)F)c3)c(F)c2)ccn1 [Regorafenib monohydrate] | 4.69
3 | CN1CCN(c2ccc3nc(-c4c(N)c5c(F)cccc5[nH]c4=O)[nH]c3c2)CC1 [Dovitinib (TKI-258, CHIR-258)] | 4.88
4 | CCCCCCCCc1ccc(CCC(N)(CO)CO)cc1 [Fingolimod (FTY720)] | 3.63
5 | N#CCNC(=O)c1ccc(-c2ccnc(Nc3ccc(N4CCOCC4)cc3)n2)cc1 | 4.69
6 | COc1cc2c(N3CCN(C(=O)Nc4ccc(OC(C)C)cc4)CC3)ncnc2cc1OCCCN1CCCCC1 [Tandutinib (MLN518)] | 5.29
7 | CCC(=O)Nc1cccc(Oc2nc(Nc3ccc(N4CCN(C)CC4)cc3OC)ncc2Cl)c1 | 5.63
8 | O=C(COc1ccc(Cl)cc1)NC1CCC(NC(=O)COc2ccc(Cl)cc2)CC1 (stereo not drawn) [ISRIB (trans-isomer)] | 4.54
9 | CS(=O)(=O)c1ccc(-c2cnc(N)c(C(=O)Nc3ccccc3)n2)cc1 | 4.24
10 | Cc1ccc([N+](=O)[O-])cc1S(=O)(=O)N(C)/N=C/c1cnc2ccc(Br)cn12 | 4.54
11 | COc1ncc(-c2ccc3nccc(-c4ccnnc4)c3c2)cc1NS(=O)(=O)c1ccc(F)cc1F | 2.63
12 | Nc1nc(NCCNc2ncc(-n3ccnc3)c(-c3ccc(Cl)cc3Cl)n2)ccc1[N+](=O)[O-] | 5.29
13 | CN1CC[C@H](c2c(O)cc(O)c3c(=O)cc(-c4ccccc4Cl)oc23)[C@H](O)C1 [Flavopiridol hydrochloride] | 4.47
14 | CCCCCCCCCCCCCCCc1cccc(O)c1C(=O)O [Anacardic acid] | 4.02
15 | CCOC(=O)c1cnc2ccc(-c3cncc(NS(=O)(=O)c4ccccc4)c3)cn12 | -0.457
16 | COc1cc(C(=O)N2CCC(N3CCN(C)CC3)CC2)ccc1Nc1ncc2c(n1)N(C)c1ccccc1C(=O)N2C | 4.36
17 | N#C/C(=C\c1ccc(O)c(O)c1)C(=O)NCc1ccccc1 | 4.02
18 | C[C@H](NC(=O)/C(C#N)=C/c1cccc(Br)n1)c1ccccc1 | 4.36
19 | O=C(Cc1ccc(-c2ccc(OCCN3CCOCC3)cc2)cn1)NCc1ccccc1 | -0.529
20 | O=c1cc(CN2CCOCC2)occ1OCCCCCSc1ccnc2cc(C(F)(F)F)ccc12 | 4.21

Row | Compound | neurite formation score
21 | Cc1nc(NC(=O)N2CCC[C@H]2C(N)=O)sc1-c1csc(C(C)(C)C)n1 | 4.57
22 | CCc1cnn2c(NCc3ccc[n+]([O-])c3)cc(N3CCCC[C@H]3CCO)nc12 | 3.14
23 | O=C1NC(=O)/C(=C\c2ccc3nccnc3c2)S1 | 4.14
24 | Cc1nc(Nc2cnn(C3CCNCC3)c2)nc2c1N(C)C(=O)c1cc3ccccc3cc1N2C | 3.96
25 | N#CC(=C(/N)Sc1ccccc1N)/C(C#N)=C(\N)Sc1ccccc1N | 4.57
26 | CCn1cc(-c2ccnc3[nH]c(-c4cccc(CN(C)C)c4)cc23)c(-c2ccc(NC(=O)N(C)C)cc2)n1 | 4.69
27 | CNC(=O)c1cc(Oc2ccc3nc(N[C@@H]4CCCC[C@H]4O)sc3c2)ccn1 | 3.21
28 | O=C(NC(NC(=S)Nc1ccc(F)c([N+](=O)[O-])c1)C(Cl)(Cl)Cl)C(c1ccccc1)c1ccccc1 (stereo not given) | 3.96
29 | Cc1cc(C)c(/C=C2\C(=O)Nc3ccccc32)[nH]1 | 5.02
30 | COc1cc2nccc(Oc3ccc(NC(=O)Nc4cc(C)on4)c(Cl)c3)c2cc1OC [Tivozanib (AV-951)] | 4.24
31 | Cn1c(=O)n(-c2ccc(C(C)(C)C#N)cc2)c2c3cc(-c4cnc5ccccc5c4)ccc3ncc21 | 2.9
32 | CN(C)C(=O)c1cc2cnc(Nc3ccc(N4CCNCC4)cn3)nc2n1C1CCCC1 | 4.96
33 | COc1cc2ncnc(Nc3cccc(Cl)c3F)c2cc1OC(=O)N1CCN(C)C[C@H]1C | 4.54
34 | Nc1ncnc2c1c(-c1cnc3[nH]ccc3c1)nn2C1CCCC1 | 3.21
35 | C=CC(=O)Nc1ccc2ncnc(Nc3ccc(OCc4cccc(F)c4)c(Cl)c3)c2c1 | 4.24
36 | COc1cc2ncnc(Sc3nnc(C)s3)c2cc1OC | 4.96
37 | c1cc(-c2cnn3cc(-c4ccc(OCCN5CCCCC5)cc4)cnc23)ccn1 [Dorsomorphin 2HCl] | 4.96
38 | Cn1c(Nc2ccc(C(F)(F)F)cc2)nc2cc(Oc3ccnc(-c4ncc(C(F)(F)F)[nH]4)c3)ccc21 | 4.24
39 | Cc1ccc2c(Nc3ccc(Cl)cc3)nccc2c1Nc1ncccc1-c1ncnc2nc[nH]c12 [B-Raf inhibitor 1] | 2.47
40 | Cn1c(=O)c(F)c(Nc2ccc(I)cc2F)c2c(=O)n(C[C@@H](O)CO)cnc21 | 4.88
